# From PubChem
# In the library only some 22% were active in any assay of this set; here they are far more common.
# CYP2C9 inhib: blockers of cytochrome P450 2C9 activity – biochemical, luminescence, ADME assay, primary screen | 96,000 tested, 20% active | CYP2C9 Supersomes, luciferin-H conversion | P11712 | inhibition, % at 5 µM;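 active = blocking of liver enzyme CYP2C9 beyond about 50% at 5 µM, limit read from the data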
# Target sequence (P11712 whole entry, looked up): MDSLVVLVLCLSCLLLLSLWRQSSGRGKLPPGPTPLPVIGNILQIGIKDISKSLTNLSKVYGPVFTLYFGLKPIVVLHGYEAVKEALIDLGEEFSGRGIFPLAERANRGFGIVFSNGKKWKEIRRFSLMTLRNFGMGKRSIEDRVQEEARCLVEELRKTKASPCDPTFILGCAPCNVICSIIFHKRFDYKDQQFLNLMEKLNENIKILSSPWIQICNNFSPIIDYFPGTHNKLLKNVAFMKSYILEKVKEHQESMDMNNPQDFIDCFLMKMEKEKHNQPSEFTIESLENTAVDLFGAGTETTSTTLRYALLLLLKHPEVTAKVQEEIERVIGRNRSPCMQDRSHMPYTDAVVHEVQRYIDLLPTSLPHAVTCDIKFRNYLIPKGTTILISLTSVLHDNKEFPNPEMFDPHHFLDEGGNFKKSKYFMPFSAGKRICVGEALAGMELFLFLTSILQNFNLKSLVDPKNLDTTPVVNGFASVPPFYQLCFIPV
# CYP2C19 activ: human CYP2C19 activators, primary screen, biochemical, luminescence | 96,000 tested, under 10 active | activation factor at 5 µM | AID 1025, 2008 | recombinant CYP2C19, luciferin-H EGE luminescence; hits give high values; 0 = fully inhibited enzyme, 1 = untreated enzyme;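 active = activation factor of at least 2 at 5 µM in the primary screen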;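 note: 0 = wells with 2.5 mM tranylcypromine and 1 = vehicle-only wells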
# CYP2C9 act: human CYP2C9 activators, primary screen, biochemical, luminescence | Cytochrome P450 2C9 (Homo sapiens), P11712 | recombinant CYP2C9, luciferin-H conversion; hits give high values; factor 1 = untreated enzyme, 0 = blocked | activation factor at 5 µM | 96,000 tested, 1.4% active | AID 1024, 2008;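 active = activation factor of 2 or more for CYP2C9 at a 5 µM dose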;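 note: 0 = sulfaphenazole-blocked wells and 1 = vehicle-only wells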
# CYP2C19 inhib: blockers of cytochrome P450 2C19 activity – biochemical, luminescence, ADME assay, primary screen; P33261; CYP2C19 Supersomes, luciferin-H EGE luminescence, 30 min; inhibition, % at 5 µM; 96,000 tested, 21% active;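 active = CYP2C19 inhibition above a set limit at 5 µM in the primary screen, cut at about 50% in these data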;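 note: plate controls were negative control wells for no effect and 2.5 mM tranylcypromine positive control for full effect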
# Measles CPE: compounds protecting cells from measles virus cytopathic effect, primary screen, measles RdRp inhibitor project, single point, MLSMR library, absorbance; protection (pct of control), % at 4 µM; 140,000 tested, 1.5% active; Measles virus-infected cells, CPE protection; in the data active = protection mostly above about 24%, no sharp cut-off; inactive = mostly below about 26%
# An asterisk follows results filed as active; x = not tested or not shown.
SMILES,CYP2C9 inhib,CYP2C19 activ,CYP2C9 act,CYP2C19 inhib,Measles CPE
Cn1cccc1C(=O)N1CCN(c2cccc(C(F)(F)F)c2)CC1,22,0.2,0.8,76*,10
CC1CC1C(=O)OCC(=O)NC(=O)NCc1ccco1 (centres undefined),5,0.9,0.9,14,3
O=[N+]([O-])c1ccc(NNC(=S)Nc2ccccc2)cc1,79*,0.4,0.2,59*,10
COc1ccc(C2CC(=O)C3=C(C2)Nc2ccccc2NC3c2coc3ccccc3c2=O)cc1OC (centres undefined),x,x,x,x,27
CC(=O)c1cccc(NC(=O)c2csc(-n3nc(C)cc3C(F)(F)F)n2)c1,56*,0.5,0.4,51*,8
CCCCN(CC)CCNc1c(NC2CCN(C(=O)OCC)CC2)c(=O)c1=O,66*,0.7,0.3,30,18
Cn1c(=O)cc(N)n(Cc2ccccc2)c1=O,x,x,x,x,2
Cc1nn(Cc2ccc([N+](=O)[O-])cc2)c(=O)n1-c1c(F)cccc1F,5,0.4,1,59*,3
COc1ccc(OCc2nc(N)nc(Nc3ccc(C)cc3)n2)cc1,38,0.8,0.6,21,2
CCNc1nc(NCC)nc(SCCOc2ccc(C)cc2)n1,x,x,x,x,5
COCc1nnc(NC(=O)c2cc(OC)c(OC)cc2[N+](=O)[O-])s1,x,x,x,x,14
Cn1c(C(=O)OCC(=O)NCC2CCCO2)cc2sccc21 (centres undefined),x,x,x,x,10
COc1ccc(CN(CCC#N)C(=S)NC(=O)c2ccccc2)cc1,92*,0.7,0.1,32,15
COc1ccc2c(c1)c(=O)oc1cc(OCC(=O)NC3CCCCC3)ccc12,32,0.1,0.7,89*,7
COc1cccc(-n2nc(-c3ccnn3-c3ccc(C)cc3)c(=O)n(C)c2=O)c1,84*,0.1,0.2,89*,12
CCCCCCC1/C(=N/O)CCC1C(=O)OC (centres undefined),44,0.3,0.6,66*,6
CCN(CC)CCNc1nc(-c2ccccc2)nnc1C(F)(F)F,-8,0.9,1.1,12,43*
C/C=C/c1ccc(OCCOc2cc(C=O)ccc2OC)c(OC)c1,x,x,x,x,34
CCCC1CC(CSC(=N)N)OC1=O (centres undefined),-4,1,1,4,1
CCOC(=O)c1ccccc1-c1csc(NS(=O)(=O)c2ccc(Cl)cc2)n1,99*,0.7,0,33,9
NS(=O)(=O)c1ccc(CCNC(=O)C2CCCN(S(=O)(=O)c3cccnc3)C2)cc1 (centres undefined),18,1,0.8,-2,7
COc1ccc(CN(C)C2CCCCC2)cc1,-29,0.4,1.3,64*,3
O=S(=O)(Nc1ccccc1)c1ccc(Oc2ncc(C(F)(F)F)cc2Cl)cc1,21,0.9,0.8,7,41*
Nc1ccc(C23CC4CC(CC(O)(C4)C2)C3)cc1,24,0.1,0.8,91*,11
CCc1cccc(C)c1NC(=O)CSc1nc2ccc(N3C(=O)c4ccccc4C3=O)cc2s1,51*,0.7,0.5,35,18
SMILES,CYP2C9 inhib,CYP2C19 activ,CYP2C9 act,CYP2C19 inhib,Measles CPE
O=C1C2CC=CCC2C(=O)N1c1n[nH]c(CCc2ccccc2)n1 (centres undefined),-14,0.9,1.1,10,21
O=C(CCCOc1ccccc1)Nc1ccc2c(c1)OCCO2,55*,0.2,0.4,81*,7
CCc1nc(NCc2ccc3c(c2)OCO3)c2oc3ccccc3c2n1,92*,0.5,0.1,52*,16
CC1CCN(C(=O)C2CCC(CNS(=O)(=O)c3cccc4cccnc34)CC2)CC1 (centres undefined),-191,1,2.9*,-2,13
CCCn1cc(SCC(=O)NCC2CCCO2)c2ccccc21 (centres undefined),-52,0.6,1.5,39,15
CC(SCC(=O)NC12CC3CC(CC(C3)C1)C2)C(=O)O (centres undefined),x,x,x,x,9
O=C(C(c1ccccc1)c1ccccc1)N1CCN(Cc2ccccn2)CC1,9,1,0.9,4,12
Cc1cc(N2CCN(c3ccc(F)cc3)CC2)nc(-c2ccccc2)n1,x,x,x,x,17
Nc1ccccc1S(=O)(=O)NC1=NCCCCC1,x,x,x,x,8
O=C(NC1CCCC1)C1CCCN(S(=O)(=O)c2cnc[nH]2)C1 (centres undefined),24,0.5,0.8,49,20
CC(C)CC(=O)N1CC(C)N(C(=O)CC(C)C)CC1C (centres undefined),x,x,x,x,4
CC1=C(C(=O)N2CCCCC2)C2(CCC(C)CC2)OC1=O (centres undefined),-1,0.5,1,51*,17
CCCOc1ccc(C2C(C(=O)c3ccco3)=C(O)C(=O)N2CCCn2ccnc2)cc1 (centres undefined),61*,0.7,0.4,25,1
CCOC(=O)c1c(NC(=S)NC(=O)c2cnn(CC)c2)sc2c1CCC(C)C2 (centres undefined),5,1.1,0.9,-9,23
CCCCCn1c(N)c(C#N)c2nc3ccccc3nc21,22,0.4,0.8,62*,10
O=S(=O)(N/N=C/c1ccc2c(c1)OCCO2)c1ccc(Cl)cc1,71*,0.7,0.3,32,1
Cc1cccc(N2CCN(C(=O)C3CCN(S(=O)(=O)c4cccc5cccnc45)CC3)CC2C)c1 (centres undefined),-32,0.1,1.3,85*,13
O=C(CSc1nnc(C2COc3ccccc3O2)o1)Nc1nccs1 (centres undefined),30,0.9,0.7,8,15
O=C(CCn1c(=O)c2sccc2n(CC(=O)OCc2ccccc2)c1=O)NCc1ccco1,58*,0.7,0.4,30,5
CC1CCN(S(=O)(=O)c2cccc(-c3cn4cc(Cl)ccc4n3)c2)CC1,61*,0.5,0.4,46,8
CCC(C)C(NC(=O)c1ccccc1NC(=O)c1ccco1)C(=O)NC1CCCCC1 (centres undefined),42,0.8,0.6,17,7
COc1ccc(C(=O)Nc2ccc3c4c(cccc24)CC3)cc1,-125,1,2.2*,3,3
CCC(C)NC(=O)CS(=O)Cc1nc(-c2ccccc2C)oc1C (centres undefined),8,0.9,0.9,8,13
COc1cc(NS(=O)(=O)c2ccc(N/C=C(\C#N)c3nc4cc(Cl)ccc4o3)cc2)nc(OC)n1,63*,1.1,0.4,-6,5
O=C(Nc1ccc(N2CCN(C(=O)c3cccs3)CC2)c(Cl)c1)c1ccco1,54*,0.7,0.5,32,3
